Experimental data: PubChem BioAssay
The source made the active and inactive calls. No stated cut-off is given here; in the data, active means inhibition above about 31%; inactive means the rest. Square brackets hold non-standard residues; d marks the D form. Peptide text beside a SMILES is read from it. * marks the point of attachment. ξ: configuration not given here. Cbz = O=C(OCc1ccccc1)*; ξK = NCCCCC(N)C(=O)O

test: MRP1 drug-resistance reversers in H69AR cells – cell-based, doxorubicin co-treatment, pilot screen (AID 601); conditions: H69AR cells, CellTiter-Glo, 72 h; compound alone cytotoxicity; at 10 µM

| Structure (SMILES) | viability |
| --- | --- |
| O=C(O)CCCc1nc(-c2ccccc2)no1 | 97% |
| COCCn1c(SCC(=O)Nc2cccc(OC)c2)nnc1-c1ccc(Cl)cc1 | 84.1% |
| CCN1C(=O)Cc2cc(S(=O)(=O)N3CCOCC3)ccc21 | 98% |
| O=C(Nc1cc(Cl)ccc1Cl)c1noc2c1CCCC2 | 83.5% |
| CCCCn1c(SCC(=O)Nc2ccc(OC)cc2)nc2ccc(N3CCOCC3)cc2c1=O | 89.6% |
| Cc1ccc(C(=O)N2CCN(C(=O)c3ccc(C)c(C)c3)C(C)C2)cc1C (stereo not given) | 82.2% |
| COc1ccc(C2CC(c3ccccc3)Nc3nc(NC(=O)c4cccs4)nn32)cc1 (stereo not given) | 88.3% |
| CC1(CC(=O)O)C(=O)N=C2C=CC=CN21 (stereo not given) | 89.4% |
| COC(=O)C(CCCCNC(=O)OCc1ccccc1)NC(=O)CN (stereo not given) (H-Gly-[ξK](Cbz)-OMe) | 100% |
| Fc1ccc(C(c2nnnn2Cc2ccco2)N2CCN(C3CCCCC3)CC2)cc1 (stereo not given) | 94.1% |
| COc1ccccc1-c1cn[nH]c(=S)n1 | 96.1% |
| CCOC(=O)C1CCCN(C(=O)c2ccc(CS(=O)(=O)Cc3ccccc3C)o2)C1 (stereo not given) | 96.2% |
| O=c1c2[nH]c3ccccc3c2ncn1CCCn1ccnc1 | 96.8% |
| COc1ccc(S(=O)(=O)N2CCN(C3CCCCCCC3)CC2)cc1 | 93.9% |
| O=C(CCn1c(=S)[nH]c2ccccc2c1=O)NCC1CCCO1 (stereo not given) | 98.2% |
| CCC(=O)Nc1ccc(NC(=O)c2cccc(OC)c2)nc1 | 97.8% |
| CN(Cc1ccccc1)C(=O)c1ccc2c(c1)OCO2 | 108% |
| O=C(O)CC1SC(=Nc2cccc(C(F)(F)F)c2)NC1=O (stereo not given) | 103% |
| CCOC(=O)C1=C(C)N=c2s/c(=C\c3cccn3C)c(=O)n2C1c1cccc(OC)c1OC (stereo not given) | 87.4% |
| CC(=O)c1cccc(NC(=O)N2CCCc3ccccc32)c1 | 93.6% |

test: yeast transport mutant growth inhibition pilot in 384-well plates, post-Golgi transport modulator project (AID 636); conditions: absorbance 615 nm, about 18 h, stronger effect = higher value

| Structure (SMILES) | inhibition |
| --- | --- |
| COC(=O)c1ccccc1NC(=O)CSc1nc2c(c(=O)n(C)c(=O)n2C)n1C | 5.26% (inactive) |
| CCCCOc1cccc(NC(=O)CSc2nccn2C)c1 | -7.03% (inactive) |
| Cc1ccc(Nc2cc(-n3nc(C)cc3C)ncn2)cc1 | -0.26% (inactive) |
| COc1ccc(-n2c(SCC#N)nc3ccccc3c2=O)cc1 | 5.06% (inactive) |
| COc1cc2c(C)nc(C)c(C#N)c2cc1OC | -6% (inactive) |
| CC1=C(C(=O)OCc2ccccc2)C(c2ccc(C)o2)C2=C(CCCC2=O)N1 (stereo not given) | -6.89% (inactive) |
| C=CCNC(=O)c1cc(-c2ccccc2O)on1 | 2.18% (inactive) |
| Cc1cc(NC(=O)CSc2nc3ccsc3c(=O)n2NC(=O)c2ccccc2)no1 | -0.93% (inactive) |
| O=C(NCc1ccco1)c1cnn2c(C(F)(F)F)cc(-c3ccco3)nc12 | -7.26% (inactive) |
| Cc1ccc(-c2nnc3ccc(SCC(=O)NCc4ccco4)nn23)cc1 | -5.41% (inactive) |
| CCCc1cc(C(N)=O)c(NC(=O)c2ccco2)s1 | -3.29% (inactive) |
| COc1ccc(CCNC(=O)c2ccncc2)cc1OC | -6.27% (inactive) |
| CCOC(=O)c1nnc(-c2ccccc2)o1 | -1.56% (inactive) |
| Cc1ccc(S(=O)(=O)N2CCCC(C(=O)NC3=NCCS3)C2)cc1 (stereo not given) | -6.67% (inactive) |
| O=C1CCCC2=C1C(c1ccsc1)CC(=O)N2c1ccccc1 (stereo not given) | -3.29% (inactive) |
| Cc1csc2nc(CSc3nc4ccccc4o3)c(Br)n12 | -3.87% (inactive) |
| CC(NC(=O)c1ccccc1NC(=O)c1ccco1)C(=O)O (stereo not given) | -2.63% (inactive) |
| CCC(=O)Nc1cc2nn(-c3ccccc3)nc2cc1Cl | -7.57% (inactive) |
| O=C(NC1CCCCC1)n1c(=O)oc2ccc(Cl)cc21 | -2.73% (inactive) |
| COc1ccc(OC)c(-c2nnc(SCC(=O)NC3CCCCC3)o2)c1 | 0% (inactive) |

| Structure (SMILES) | inhibition |
| --- | --- |
| O=C(O)CCCc1nc(-c2ccccc2)no1 | -4.53% (inactive) |
| COCCn1c(SCC(=O)Nc2cccc(OC)c2)nnc1-c1ccc(Cl)cc1 | -6.4% (inactive) |
| CCN1C(=O)Cc2cc(S(=O)(=O)N3CCOCC3)ccc21 | -6.4% (inactive) |
| O=C(Nc1cc(Cl)ccc1Cl)c1noc2c1CCCC2 | -0.51% (inactive) |
| CCCCn1c(SCC(=O)Nc2ccc(OC)cc2)nc2ccc(N3CCOCC3)cc2c1=O | -2.8% (inactive) |
| Cc1ccc(C(=O)N2CCN(C(=O)c3ccc(C)c(C)c3)C(C)C2)cc1C (stereo not given) | -4.61% (inactive) |
| COc1ccc(C2CC(c3ccccc3)Nc3nc(NC(=O)c4cccs4)nn32)cc1 (stereo not given) | -1.69% (inactive) |
| CC1(CC(=O)O)C(=O)N=C2C=CC=CN21 (stereo not given) | -4.93% (inactive) |
| COC(=O)C(CCCCNC(=O)OCc1ccccc1)NC(=O)CN (stereo not given) (H-Gly-[ξK](Cbz)-OMe) | -2.6% (inactive) |
| Fc1ccc(C(c2nnnn2Cc2ccco2)N2CCN(C3CCCCC3)CC2)cc1 (stereo not given) | 2% (inactive) |
| COc1ccccc1-c1cn[nH]c(=S)n1 | 1.07% (inactive) |
| CCOC(=O)C1CCCN(C(=O)c2ccc(CS(=O)(=O)Cc3ccccc3C)o2)C1 (stereo not given) | -0.39% (inactive) |
| O=c1c2[nH]c3ccccc3c2ncn1CCCn1ccnc1 | -3.77% (inactive) |
| COc1ccc(S(=O)(=O)N2CCN(C3CCCCCCC3)CC2)cc1 | -2.11% (inactive) |
| O=C(CCn1c(=S)[nH]c2ccccc2c1=O)NCC1CCCO1 (stereo not given) | -6.13% (inactive) |
| CCC(=O)Nc1ccc(NC(=O)c2cccc(OC)c2)nc1 | 0.14% (inactive) |
| CN(Cc1ccccc1)C(=O)c1ccc2c(c1)OCO2 | -2.53% (inactive) |
| O=C(O)CC1SC(=Nc2cccc(C(F)(F)F)c2)NC1=O (stereo not given) | -1.45% (inactive) |
| CCOC(=O)C1=C(C)N=c2s/c(=C\c3cccn3C)c(=O)n2C1c1cccc(OC)c1OC (stereo not given) | -1.56% (inactive) |
| CC(=O)c1cccc(NC(=O)N2CCCc3ccccc32)c1 | -3.73% (inactive) |
